# Rab9 prom act: Rab9 promoter activation | actives 2.8% (n = 320,000) | Huh7 Rab9 promoter-luciferase reporter, luminescence, 24 h | Potency, µM (doses to about 9.22 µM), hits mostly activators; further: nearly all actives have a fitted effect of over 60% in size
#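 Stable Rab9-luc Huh7, 1500 cells/well, 2 h settle; cmpd in DMSO, 24 h, 37 °C/5% CO2; luciferase reagent 10 min RT; luminescence.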
# NPC1 prom act: NPC1 promoter activation. Huh7 NPC1 promoter luciferase reporter, 24 h. Potency, µM (doses to about 9.22 µM), most hits filed as activators. actives 2.4% (n = 320,000). AID 485313; further: nearly all actives have a fitted effect of over 60% in size
#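 Luminescence read-out of NPC1 promoter-driven luciferase in stably transfected Huh7 cells; compounds delivered in DMSO and left 24 h at 37C, 5% CO2, qHTS titration format.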
# FLuc modulator: firefly luciferase modulation, counter-screen for miR-21 project. P08659. purified FLuc, Km substrates, luminescence inhibition. Potency, µM (doses to about 57.5 µM), hits mostly inhibitors. actives 6.9% (n = 360,000); further: nearly all actives have a fitted effect of over 55% in size
# Target sequence (P08659 whole entry, looked up): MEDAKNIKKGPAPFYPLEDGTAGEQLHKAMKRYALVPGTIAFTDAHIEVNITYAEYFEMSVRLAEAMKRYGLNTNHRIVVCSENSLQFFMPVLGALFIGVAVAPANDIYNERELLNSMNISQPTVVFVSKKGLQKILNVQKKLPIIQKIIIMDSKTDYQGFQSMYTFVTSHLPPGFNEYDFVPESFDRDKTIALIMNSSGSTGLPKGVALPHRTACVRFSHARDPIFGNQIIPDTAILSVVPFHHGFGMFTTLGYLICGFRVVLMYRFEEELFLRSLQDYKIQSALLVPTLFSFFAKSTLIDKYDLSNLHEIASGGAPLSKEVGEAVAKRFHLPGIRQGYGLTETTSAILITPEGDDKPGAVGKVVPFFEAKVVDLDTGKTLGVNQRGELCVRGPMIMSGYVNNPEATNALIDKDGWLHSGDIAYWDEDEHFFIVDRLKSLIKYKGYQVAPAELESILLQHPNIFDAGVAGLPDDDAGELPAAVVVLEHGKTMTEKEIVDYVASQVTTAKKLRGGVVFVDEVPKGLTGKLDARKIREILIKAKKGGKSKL
#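 Purified P. pyralis luciferase (10nM final) with 10uM D-luciferin and 10uM ATP (Km levels) in 50mM Tris acetate pH 7.5, 10mM Mg acetate, 0.01% Tween-20, 0.05% BSA; qHTS 6-point titration, ~60 µM downward; luminescence read.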
# SMN2 splice up: increases expression of the SMN2 splice variant | HEK293 SMN2-luciferase splicing reporter, luminescence, 30-36 h | Potency, µM (doses to about 46.1 µM), most hits filed as activators | actives 2.8% (n = 210,000) | AID 1458; further: nearly all actives have a fitted effect of over 55% in size
#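 HEK293 cells carry an SMN2 […]–luciferase reporter in which exon 7 inclusion puts luciferase in frame. Cells were plated 10-12 h before compound addition, then incubated 30-36 h at 37C. ONE-Glo luminescence was read; sodium butyrate at 4.5 mM final served as control.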
# ELG1 genotox: induces genotoxicity in HEK293T cells with luciferase-tagged ELG1 | HEK293T ELG1-luciferase reporter, luminescence, 16 h | Potency, µM (series often up to 46 µM), actives largely listed as activators | actives 1.3% (n = 330,000) | AID 504466; further: nearly all actives have a fitted effect of over 60% in size
#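 Reporter readout depends on ELG1 protein level, which increases with genetic stress. After 16 hr compound exposure at 37 °C, luciferase activity was quantified using ONE-Glo.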
# uPA generation: blocks generation of uPA at the cell surface. cell surface uPA generation assay, qHTS. Potency, µM (doses to about 38.3 µM), actives largely listed as inhibitors. actives 0.31% (n = 330,000); active means well fitted inhibition curve with a large enough effect; inconclusive means small, poorly fitted or top-dose-only effect; inactive means no such curve, though single readings can be large or run the other way; tested in mouse RAW 264.7 cells; further: nearly all actives have a fitted effect of over 55% in size
# A number is an active result; - = inactive; ? = inconclusive; . = no result shown; [ ] = dose if it differs, or a comment. The list is not random: actives were taken first. Their share in the collection is about 7.3%. Unless noted, the call rests on the fitted dose curve; in most records, active means well fitted curve in the direction sought with a large enough effect; inconclusive means small, poorly fitted or top-dose-only effect, or another doubt; inactive means no such curve, though single readings can be large; an effect the other way counts as inactive or inconclusive.
SMILES,Rab9 prom act,NPC1 prom act,FLuc modulator,SMN2 splice up,ELG1 genotox,uPA generation
COC(=O)/C(=C\C=C\c1ccccc1)NC(=O)c1ccccc1,-,-,?,-,-,-
Cc1c(C(=O)O)cccc1-c1ccc(/C=N/Nc2ccc(Br)cc2)o1,?,?,12µM,.,?,-
O=C(Nc1ccc(Br)cc1F)c1ccncc1,-,-,-,-,-,-
CC1=C(C(=O)Nc2cccc(C(F)(F)F)c2)C2(CCCCCC2)OC1=O,.,.,-,.,.,.
COc1cccc(C(=O)Nc2nnc(-c3ccccc3)s2)c1OC,1.8µM,2.5µM,12µM,.,?,-
Cc1cc(C)c2c(n1)SCC(=O)N2CC(=O)Nc1cccc(C)c1C,.,.,-,-,.,.
Cc1[nH]c2ccccc2c1/C=N/NC(=O)c1ccccc1,-,-,?,.,-,-
Cc1ccc(NC(=O)c2ccc(CSc3nnc(C)s3)cc2)c(C)c1,?,?,13µM,-,-,-
O=C(c1ccco1)N1CCC2(CC1)CN(c1ccccn1)C2,.,.,.,-,.,.
O=c1oc2ccc(Cl)cc2nc1/C=C(\O)c1ccco1,-,-,-,.,-,?
Fc1ccc(/C=N\Nc2cccc(F)c2)cc1,-,-,13.5µM,.,-,-
Cc1nc(NC(=O)c2ccccc2)nc2cc3c(cc12)OCO3,?,?,17µM,?,?,-
CC(=O)Nc1ccc(S(=O)(=O)NCC2CCC(C(=O)N3CCCCC3)CC2)cc1 (centres undefined),-,-,-,.,-,-
Oc1[nH]c2ccccc2c1N=Nc1ccccc1Cl,.,.,.,.,.,-
CCc1ccccc1NC(=O)N1CCOc2ccccc21,.,.,-,.,.,.
Cc1ccc(NC(=S)c2nc3ccccc3[nH]2)c(C)c1,3.5µM,3.5µM,1.7µM,5.6µM,?,-
COc1ccc(C(=O)NC(=O)Nc2cc(C)ccn2)cc1,0.79µM,0.79µM,0.19µM,.,?,?
Cc1ccccc1C(=O)Nc1cccc(C(=O)OCc2cc(=O)n3c4c(sc3n2)CCCC4)c1,.,.,-,.,.,.
Cc1ccc(NC(=O)c2ccc(OC(=O)C(C)Oc3ccc(Cl)cc3C)cc2)cc1 (centres undefined),1.8µM,4.5µM,-,8.9µM,?,-
COc1ccc(OCCN2C(=O)c3ccccc3C2=O)c([N+](=O)[O-])c1,?,-,27µM,.,?,-
COc1ccccc1NC(=S)NNC(=O)c1c(Cl)c(C)nn1C,-,-,15µM,-,-,-
O=C(OCc1cnc(Cl)s1)c1ccccc1Cl,-,-,?,-,-,-
C=C(C)CNC(=O)c1ccc2nc(Cc3ccc(OC)cc3)oc2c1,2.8µM,2.2µM,11µM,.,?,-
Nc1c(C(=O)c2ccccc2)oc2ccccc12,-,?,?,-,?,-
Cn1c(C(=O)Nc2ccc3c(c2)OCCO3)cc2sccc21,1.1µM,1.3µM,1.1µM,7.1µM,2.1µM,-
SMILES,Rab9 prom act,NPC1 prom act,FLuc modulator,SMN2 splice up,ELG1 genotox,uPA generation
Cn1c(CNc2ccccc2)nc2ccccc21,3.2µM,4µM,19µM,18µM,?,-
COc1ccccc1C(=O)N/N=C/c1c[nH]c2ccccc12,-,-,16.9µM,.,-,-
CCn1c2ccccc2c2cc(NC(=O)N3CCOCC3)ccc21,3.5µM,?,-[2.3 µM],?,?,-
C=CCn1c2ccccc2c(=O)c2cc(C#CC3(O)CCCCC3)ccc21,0.708µM,1.26µM,0.757µM,.,?,?
COc1ccc(NC(=S)Nc2cc(-c3ccccc3)[nH]n2)cc1Cl,-,-,?,-,-,.
CCCc1ccc(OCc2ccc(C(=O)N3CCSCC3)o2)cc1,2.2µM,2.2µM,21µM,.,10µM,-
COc1ccc(NC(=O)Nc2cc(-c3cn4cccnc4n3)ccc2C)cc1,.,.,-,-,.,.
COc1cccc(NC(=O)Nc2ccc3c(c2)nnn3C)c1,?,?,6.75µM,17.8µM,-,-
CCOC(=O)c1ccccc1NC(=O)Cn1ncc2c1-c1ccccc1OC2,.,.,-,-,.,.
CCOc1ccc2nc(N3CCC(C(=O)Nc4ccccc4CC)CC3)sc2c1,.,.,-,-,.,.
Cc1cccn2c(=O)c3cc(C(=O)NC(C)C)n(C)c3nc12,.,.,-,.,.,.
Cc1cc2c(c(=O)n1-c1ccccc1)C1O[C@](c3ccsc3)(Cc3ccccc31)O2,-[1.84 µM],-[1.84 µM],-[11.5 µM],.,.,.
CCC1=C(c2ccc(C)cc2)S(=O)(=O)N=C1N1CCC(C(=O)NCc2ccc(N(C)C)cc2)CC1,.,.,-,.,.,.
O=C(O)c1cc2ncc(CCO)cn2n1,-,-,-,-,-,-
Cc1nc2cc(-c3cccc(F)c3)nn2c(C)c1CCC(=O)NC1CCCCC1,.,.,12µM,-,.,.
CC(C)n1cc(/C=N/Nc2ccc(Cl)c(C(=O)O)c2)c2ccccc21,1.58µM,1.78µM,13.5µM,.,8.2µM,.
Nc1c(-c2ccc(Cl)cc2)cnc2ncnn12,-,-,-,-,-,-
COc1ccc(OC)c(NC(=O)c2ccc3c(c2)OCO3)c1,-,-,21µM,.,-,-
CCn1cc(SCC(=O)N2CCOCC2)c2ccccc21,?,?,?,?,18.4µM,-
CCc1ccc2nc(N3CCC(C(=O)O)CC3)sc2c1,.,.,0.21µM,?,.,.
N/C(=N\OC(=O)Cc1ccccc1[N+](=O)[O-])c1cccc(Br)c1,-,-,?,.,-,-
O=[N+]([O-])c1ccc(NN=Cc2cccc3ccccc23)nc1,.,.,.,.,.,-
COc1ccc2oc(C(=O)c3ccccc3)c(N)c2c1,2µM,2µM,3µM,11µM,?,-
O=C(COc1ccc2ccc(=O)oc2c1)Nc1ccc(CCO)cc1,-,-,?,.,-,-
Cc1cccc(-n2ncc3c(N4CCC(C)CC4)ncnc32)c1,0.89µM,1.1µM,1.9µM,2.5µM,?,?
SMILES,Rab9 prom act,NPC1 prom act,FLuc modulator,SMN2 splice up,ELG1 genotox,uPA generation
O=C(O)C1CC(=O)N(c2ccc(OCc3ccc(Cl)cc3Cl)cc2)C1 (centres undefined),-,-,17µM,-,-,.
CS(=O)(=O)N1CCc2cc(C(=O)Nc3cccc(F)c3)ccc21,.,.,?,11µM,.,.
CC1CCN(C(=O)Cn2cc(SCc3cccc(F)c3)c3ccccc32)CC1,.,.,-,.,.,.
Cc1ccc(N=Nc2[nH]c3ccccc3c2O)cc1,-,-,?,13µM,?,-
COc1ccc(-c2cccc(NS(=O)(=O)c3cc(C)ccc3OC)c2)nn1,.,.,-,.,.,.
CC1(c2ccc3noc(-c4ccc(F)cc4)c3c2)OCCO1,-,-,?,-,-,-
Cc1nc(CSc2ccc(Br)cc2)cs1,-,-,16.9µM,.,-,-
C/C=C/C1=CC2=CC(=O)C(C)(OC(=O)c3c(C)cc(O)cc3O)C(=O)C2=CO1 (centres undefined),.,.,.,-,.,.

# Screening data as filed in PubChem BioAssay.
